Assay outcomes: PubChem, National Center for Advancing Translational Sciences (NCATS)
TDP1 cell noCPT = qHTS for Inhibitors of human tyrosyl-DNA phosphodiesterase 1 (TDP1): qHTS in cells in absence of CPT; Potency, µM (titrated, usually from 46.2 µM), inactives show at the highest dose activity change, negative = growth inhibition, usual class: inhibitors; actives 15% (n = 420,000); DT40 Tdp1-/- hTDP1 cells, no CPT, ATP luminescence, 48 h; also: potency is read from the fitted curve at half-maximal effect; % is scaled to controls: 0 for no effect and ±100 for the full control effect; nearly all actives have a fitted effect of over 55% in size
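Growth kinetics read by CellTiter-Glo luminescence after ≥48 hr at 37 °C. Cells: DT40 Tdp1-/- stably carrying human TDP1, 400 per well, compound exposure in the absence of CPT (DMSO vehicle).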
IL-1B inflam inh = inflammasome signaling inhibition, IL-1 beta readout | THP-1 LPS/ATP IL-1B secretion, AlphaLISA, 16 h; hits give low values | activity change, % at 57.5 µM | actives 4.7% (n = 360,000); in the data active = activity change below about -50%; inconclusive = mostly about -30% to -49%; also: % is scaled to controls: 0 for no effect and ±100 for the full control effect
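THP-1 cells pretreated 1 hr with compounds (up to 57.5 uM final), then stimulated with LPS (250 ng/mL final) plus ATP (1.25 mM final); secreted IL-1B measured by AlphaLISA after 16 hr, decreased signal indicating inhibition.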
MCF10A rereplic = DNA re-replication induction in MCF 10a cells; MCF 10A DNA re-replication, Hoechst nuclear intensity, 48 h; Potency, µM (series often up to 46.1 µM), for inactives: at the top dose activity, positive = re-replication, actives largely listed as activators; actives 2.9% (n = 350,000); AID 624296; also: potency is read from the fitted curve at half-maximal effect; % of control where 0% means no effect; nearly all actives have a fitted effect of over 50% in size
SW480 rereplic = DNA re-replication induction in SW480 cells; AID 624297; Potency, µM (titrated, usually from 46.1 µM), inactives show top-dose re-replication activation, actives largely listed as activators; SW480 DNA re-replication, Hoechst DNA content imaging, 48 h; actives 1.8% (n = 340,000); also: potency is read from the fitted curve at half-maximal effect; % of control where 0% means no effect; nearly all actives have a fitted effect of over 55% in size
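Treated cells incubate 48 hr (37 C, 5% CO2), are stained 40 min with Hoechst, and nuclear fluorescence is enumerated; a rise in nuclei with high DNA signal marks re-replication.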
TDP1 cell CPT = DT40-hTDP1 cell growth loss with CPT | chicken DT40 Tdp1-/-;hTDP1 cells + 20 nM CPT, ATP luminescence, 48 h | Potency, µM (titrated, usually from 46.2 µM), inactives show top-dose activity change, negative = growth inhibition, usual class: inhibitors | actives 12% (n = 420,000) | AID 686979; also: potency is read from the fitted curve at half-maximal effect; % is scaled to controls: 0 for no effect and ±100 for the full control effect; nearly all actives have a fitted effect of over 55% in size
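Chicken DT40 Tdp1-/- cells complemented with human TDP1, 400 cells/well, exposed to compounds plus 20 nM camptothecin for at least 48 h at 37 C; viability read as ATP content by CellTiter-Glo luminescence.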
BCR signal inh = blocks chronic active B-cell receptor signaling | AID 493014 | Potency, µM (series often up to 46.1 µM), for inactives: at the highest dose activity change, negative = inhibition, usual class: inhibitors | actives 0.05% (n = 340,000) | ABC-DLBCL IkBa-CBG/CBR reporter, luminescence ratio, 4 h; active = well fitted inhibition curve with a large enough effect in the signal ratio, with a control signal flat, not every such curve was filed as active; inconclusive = small, poorly fitted or top-dose-only effect, or effect the other way, or a change in a side signal; the % refers to the signal ratio;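 also: potency is read from the fitted curve at half-maximal effect; plate controls were basal doxycycline-induced cells for no effect and cells given 10 µM MG132 for full effect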
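Doxycycline induced both beetle luciferases in TMD8 lymphoma cells; IKK-driven degradation limits the IkappaBalpha-fused green signal, while red luminescence normalises for cell number and nonspecific effects. Compounds tested up to 46 uM, 4 hrs.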
Active calls of the source: *; i = inactive; ? = inconclusive; nt = no result shown; [ ] = remark or other dose. Only some compounds are listed: those with a hit (about 19% of all), similar ones and a draw of the others. Unless noted, calls follow the shape of the dose curve; as a rule, active = well fitted curve in the direction sought with a large enough effect; inconclusive = small, poorly fitted or top-dose-only effect, or another doubt; inactive = no such curve, though single readings can be large; an effect the other way counts as inactive or inconclusive.

SMILES	TDP1 cell noCPT	IL-1B inflam inh	MCF10A rereplic	SW480 rereplic	TDP1 cell CPT	BCR signal inh
CC(c1ccccn1)N(C)C(=O)c1ccc2nc(Cc3ccccc3F)oc2c1 (configuration not stated)	?	i	-3.0%	-10.7%	-11.5%	?
O=C(/C=C/c1ccco1)Nc1ccc(Oc2ccc(Cl)cc2)cc1	3.26µM*	-6.5	4.61µM*	?	4.11µM*	2.0%
N#C/C(=N\Nc1ccc(Cl)cc1)C(=O)c1ccsc1	23.1µM*	nt	?	?	16.4µM*	?
Cc1cccc(N2C(=O)CC(Sc3nnc(C)s3)C2=O)c1 (configuration not stated)	6.51µM*	-1.1	?	?	5.17µM*	?
Cc1ccccc1OCCSCc1nc2ccccc2[nH]1	?	6.8	7.1%	-12.9%	16.4µM*	1.6%
O=C(COC(=O)c1cc[n+]([O-])cc1)NC(=O)c1ccc(OC(F)F)cc1	-5.8%	-17.5	10.4%	-5.4%	-8.2%	1.1%
CC(C)C[C@@H]1CN(CCCC[C@H]2CNC(=O)C(=O)N2CCC2CCCCC2)C(=O)C(=O)N1Cc1ccccc1	-3.0%	?	nt	nt	3.3%	nt
CCOc1cc(/C=N/NC(=O)COc2ccc(Cl)cc2)ccc1OS(=O)(=O)c1ccccc1	23.1µM*	17.2	?	13.5%	?	2.5%
COc1cccc(OC)c1C(=O)Nc1cccc(NC(=O)c2cccs2)c1	-30.0%	0.0	-0.2%	8.9%	-3.7%	-7.1%
O=C(OCCCN=C1NS(=O)(=O)c2ccccc21)c1ccc([N+](=O)[O-])cc1	-28.4%	8.0	0.5%	-4.5%	-5.0%	3.1%
CCN1C(=O)[C@H]2[C@@H](c3ccc(C)cc3)N[C@]3(CCCN(Cc4ccco4)C3=O)[C@H]2C1=O	?	21.5	nt	nt	-27.4%	nt
Cc1cc(C(=O)C(C)OC(=O)c2ccc(NC(=O)CC#N)cc2)c(C)n1-c1ccccc1 (configuration not stated)	18.4µM*	-56.4*	?	3.26µM*	?	-8.3%
COc1cc(C(=O)O/N=C2\C=CC(=O)C=C2C)cc(OC)c1OC	?	24.0	22.0%	20.0%	11.6µM*	?
OC(CN1C2=NCCN2c2ccccc21)c1ccc2c(c1)OCO2 (configuration not stated)	23.1µM*	20.0	?	18.7%[9.22 µM]	?	?
Cc1ccc(S(=O)(=O)NCCc2cc3ccc(C)cc3[nH]c2=O)cc1	-25.5%	20.4	10.8%	-0.4%	-22.8%	?
NC(COCc1ccccc1)c1csc(NC(=O)Nc2cccc(Cl)c2)n1 (configuration not stated)	?	-55.9*	nt	nt	23.1µM*	nt
Cc1nc(N2CCCC2)ncc1C(=O)Nc1ccccc1	-10.4%	nt	nt	nt	-28.3%	nt
CCOC(=O)C1=C(CSc2nc(C)cc(C)c2C#N)OC(N)=C(C#N)C1c1cccs1 (configuration not stated)	-26.5%	-21.9	-4.4%	-8.0%	?	-6.4%
Cc1ccccc1Cn1c2ccccc2c2cnn(CC(=O)N3CCN(c4ccccc4)CC3)c(=O)c21	?	-29.0	0.5%	1.0%	?	-2.2%
Cc1ccc(S(=O)(=O)N[C@@H](Cc2ccccc2)C(=O)N2CCC(C(=O)N[C@@H](CC(C)C)C(=O)O)CC2)cc1	12.0%	25.6	-4.9%	-2.4%	-4.9%	-1.1%
Cc1ccccc1C(=O)Nc1cccc(C(=O)Nc2ccccc2C(=O)O)c1	1.2%	13.6	4.4%	1.0%	-15.8%	2.0%
C=CCN1[C@@H](Cc2ccccc2)COCCS1(=O)=O	-24.1%	-0.7	?	1.2%	-19.5%	nt
COc1ccccc1CNC(=O)C(=O)NCC1CCCN1S(=O)(=O)c1cccs1 (configuration not stated)	?	9.9	11.1%	-3.2%	?	?
CSc1nc(NCCOC(C)=O)c(C#N)c(-c2ccc(C(C)(C)C)cc2)n1	16.4µM*	nt	nt	nt	?	nt
CN(C)C1CCN(Cc2cc(COCc3ccccc3)c3cccnc3c2O)C1 (configuration not stated)	nt	nt	?	?	nt	7.1%
SMILES	TDP1 cell noCPT	IL-1B inflam inh	MCF10A rereplic	SW480 rereplic	TDP1 cell CPT	BCR signal inh
COc1ccc(NC(=S)N2CCN(C/C=C/c3ccccc3)CC2)cc1	?	-18.5	8.4%	3.1%	-2.2%	-12.9%
CC(C)c1ccccc1-n1c(SCC(=O)N2CCN(c3ccccc3)CC2)nnc1-c1cccnc1	23.1µM*	?	-9.5%	1.6%	16.4µM*	9.5%
Cc1ccc(-n2nc(C)c(NC(=O)CCl)c2C)cc1C	8.2µM*	-104.2*	12.4%	?	8.2µM*	?
CC(=O)Nc1ccc(-c2ccnc3c2CC(C)(C(=O)Nc2ccc(Cl)c(C(F)(F)F)c2)O3)cc1 (configuration not stated)	23.1µM*	-20.6	nt	nt	14.6µM*	nt
c1cnc2[nH]ccc2c1	-3.9%	nt	nt	nt	-1.3%	nt
O=C(Nc1ccccc1N1CCN(C(=O)c2ccc(Cl)cc2)CC1)c1cccc(F)c1	?	-55.5*	3.1%	20.9%	?	17.3%
O=C(Nc1ccc(OC(F)F)cc1)Nc1cccc(C(F)(F)F)c1	4.61µM*	-80.4*	?	?	3.66µM*	?
COC(=O)C1=CN(c2ccc(N3CCOCC3)cc2)C(N)=C(C#N)C1c1cccc(F)c1 (configuration not stated)	8.2µM*	5.2	nt	nt	?	nt
O=C(O)c1ccc(B(O)O)cc1	?	nt	nt	nt	-34.4%	nt
COc1cc(CN2CCNC(=O)C2CC(=O)N(C)CCN2CCOCC2)cc(OC)c1 (configuration not stated)	2.2%	17.0	-2.7%	2.4%	0.3%	-1.4%
Cc1ccc(-c2nnc(OCc3cccnc3)c3ccccc23)cc1	?	-82.6*	-3.9%	-5.0%	-15.0%	?
Cc1cc(C(=O)N2CCC2(C)C(=O)NS(=O)(=O)c2cccc(OC(F)F)c2)nn1C (configuration not stated)	-3.6%	23.4	nt	nt	-14.4%	nt
CCOc1ccc(CCNC(=O)COC(=O)c2ccc(C)s2)cc1OCC	0.1%	9.2	4.2%	-2.5%	-17.1%	-8.2%
CCOC(=O)N/N=C/c1ccc(N(CC)CC)cc1O	5.8µM*	8.4	23.1µM*	16.4µM*	8.2µM*	?
COCCN(C(=O)COC(=O)/C=C/c1ccc(C(F)(F)F)cc1)c1c(N)n(Cc2ccccc2)c(=O)[nH]c1=O	20.6µM*	-2.3	?	5.5%	20.6µM*	0.2%
O=C(Nc1cccc(C(F)(F)F)c1)Nc1ccon1	?	23.8	19.7%	-5.1%	-27.2%	?
O=C(Cc1ccc(NS(=O)(=O)c2ccc(F)cc2)cc1)NCc1cccnc1	-7.7%	-14.4	-1.9%	-0.8%	0.7%	-1.7%
O=C(Nc1ccc(S(=O)(=O)N2CCOCC2)cc1)c1cc(S(=O)(=O)N2CCOCC2)ccc1Cl	?	34.7	?	-3.2%	18.4µM*	-2.3%
CC/C(=N\NC(=O)CCC(=O)NCc1ccccc1)c1ccc(O)cc1	4.11µM*	11.7	?	?	2.91µM*	-1.0%
CCCOc1ccc(C(=O)N2CCN(c3ccc(N)cc3Cl)CC2)cc1	20.6µM*	-10.4	13.5%	-55.0%	23.1µM*	-26.5%
Cc1ccc(S(=O)(=O)Oc2cccc(/C=N/Nc3ccc(C(=O)O)cc3)c2)cc1	-26.1%	18.8	?	-6.4%	-28.5%	?
O=C(Nc1ccc(Br)cc1)c1cc(S(=O)(=O)N2CCc3ccccc32)ccc1F	14.6µM*	nt	nt	nt	14.6µM*	?
N#Cc1ncc(-c2ccc3c(c2)OCCOCCOCCOCCOCCO3)nc1C#N	13µM*	21.9	4.4%	-2.5%	11.6µM*	?
Cc1ccc(OCC(=O)N2CCCC(CO)(CCOc3ccccc3)C2)cc1 (configuration not stated)	?	-23.9	6.9%	-1.4%	-10.6%	-1.6%
